Holding throughout (assay): DAPPL (digital affinity profiling via proximity ligation, sequencing); 10 mM Tris-HCl pH 7.5, 50 mM NaCl, 1 mM DTT, 4% glycerol, room temperature, 30 min; GST-TFs on glutathione beads, 16-mer random dsDNA library, 0.1% formaldehyde crosslink after washing; high values mean tight binding
One assay concerns the target T1, FEV (Homo sapiens, UniProt Q99581 1-238).
T1 sequence: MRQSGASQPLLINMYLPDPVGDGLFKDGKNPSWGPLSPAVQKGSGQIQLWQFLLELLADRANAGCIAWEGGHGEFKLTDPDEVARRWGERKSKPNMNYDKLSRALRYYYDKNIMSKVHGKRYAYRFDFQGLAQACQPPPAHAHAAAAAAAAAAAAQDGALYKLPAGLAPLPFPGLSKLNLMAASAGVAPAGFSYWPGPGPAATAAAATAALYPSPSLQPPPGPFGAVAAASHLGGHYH
To be noted: protein: recombinant; tags: N-terminal GST; dsDNA, one strand shown. Put shortly:
(§1)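 A tag-only sample was pooled with DNA-barcoded human transcription factors that had been expressed in yeast as GST fusions and captured on glutathione beads. The pools were incubated for 30 min at room temperature with 200 nmole of a random double-stranded 16-mer DNA library in Tris/NaCl/DTT/glycerol buffer, then washed, crosslinked with 0.1% formaldehyde, proximity-ligated (BsaI/T4 ligase, 1 h, 37 °C), PCR-amplified and sequenced on an Illumina NextSeq500. Binding signal is each hexamer's read frequency for a factor divided by its frequency for the tag-only sample.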

A further assay concerns the target ETV5 (Homo sapiens, UniProt P41161 1-510). The settings on record: protein: recombinant; tags: N-terminal GST; dsDNA, one strand shown. Put shortly:
as §1

The target in a further assay is HSF1 (Homo sapiens, UniProt Q00613 1-529). The settings on record: protein: recombinant; tags: N-terminal GST; chain copies: 3; dsDNA, one strand shown. Put shortly:
as §1

The target in another assay is T2, SPIC (Homo sapiens, UniProt Q8N5J4 1-248).
T2 sequence: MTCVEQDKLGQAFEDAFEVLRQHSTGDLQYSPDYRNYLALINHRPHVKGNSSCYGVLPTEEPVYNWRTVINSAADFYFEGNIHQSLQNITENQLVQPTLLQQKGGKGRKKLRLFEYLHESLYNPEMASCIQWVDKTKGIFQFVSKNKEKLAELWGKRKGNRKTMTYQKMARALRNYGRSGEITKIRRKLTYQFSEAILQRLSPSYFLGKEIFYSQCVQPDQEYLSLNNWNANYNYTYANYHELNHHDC
The settings on record: protein: recombinant; tags: N-terminal GST; dsDNA, one strand shown. The gist of the method: as §1

The next assay has as its target ELF4 (Homo sapiens, UniProt Q99607 1-663). To be noted: protein: recombinant; tags: N-terminal GST; dsDNA, one strand shown. Put shortly:
as §1

Another assay has as its target T3, ELK4 (Homo sapiens, UniProt P28324-2 1-405).
T3 sequence: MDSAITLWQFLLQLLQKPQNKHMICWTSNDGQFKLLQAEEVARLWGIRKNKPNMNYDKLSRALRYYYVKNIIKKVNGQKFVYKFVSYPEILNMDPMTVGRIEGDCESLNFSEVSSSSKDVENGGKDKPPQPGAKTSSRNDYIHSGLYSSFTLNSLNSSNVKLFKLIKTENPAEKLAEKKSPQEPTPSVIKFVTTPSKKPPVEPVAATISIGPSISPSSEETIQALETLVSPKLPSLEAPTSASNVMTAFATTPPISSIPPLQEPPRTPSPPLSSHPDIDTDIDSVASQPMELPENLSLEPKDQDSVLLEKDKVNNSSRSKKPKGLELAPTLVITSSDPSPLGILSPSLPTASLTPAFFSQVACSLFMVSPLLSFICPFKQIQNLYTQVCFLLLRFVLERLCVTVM
The settings on record: protein: recombinant; tags: N-terminal GST; dsDNA, one strand shown. Put shortly:
as §1

A further assay has as its target T4, ETV2 (Homo sapiens, UniProt O00321 1-342).
T4 sequence: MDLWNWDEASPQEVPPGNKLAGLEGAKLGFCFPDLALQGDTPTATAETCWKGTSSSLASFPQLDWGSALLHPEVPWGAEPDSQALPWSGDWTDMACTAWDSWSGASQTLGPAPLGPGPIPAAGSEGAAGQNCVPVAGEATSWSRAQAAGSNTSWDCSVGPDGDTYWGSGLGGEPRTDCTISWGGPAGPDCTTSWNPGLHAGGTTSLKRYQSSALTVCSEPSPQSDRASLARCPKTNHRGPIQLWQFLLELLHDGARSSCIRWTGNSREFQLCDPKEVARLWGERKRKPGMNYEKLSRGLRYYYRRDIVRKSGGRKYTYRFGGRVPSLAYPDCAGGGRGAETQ
To be noted: protein: recombinant; tags: N-terminal GST; dsDNA, one strand shown. The gist of the method: as §1

In another assay the target is T5, ELF3 (Homo sapiens, UniProt P78545 1-371).
T5 sequence: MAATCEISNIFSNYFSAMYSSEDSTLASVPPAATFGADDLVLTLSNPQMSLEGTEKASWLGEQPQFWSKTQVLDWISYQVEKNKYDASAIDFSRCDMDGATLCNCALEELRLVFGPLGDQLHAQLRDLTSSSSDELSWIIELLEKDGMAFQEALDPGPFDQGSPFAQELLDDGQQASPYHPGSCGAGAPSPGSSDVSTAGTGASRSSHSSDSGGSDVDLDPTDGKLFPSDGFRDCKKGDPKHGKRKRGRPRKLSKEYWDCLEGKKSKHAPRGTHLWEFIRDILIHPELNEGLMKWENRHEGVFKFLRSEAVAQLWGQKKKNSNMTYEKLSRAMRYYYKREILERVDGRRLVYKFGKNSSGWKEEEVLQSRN
To be noted: protein: recombinant; tags: N-terminal GST; dsDNA, one strand shown. Put shortly:
as §1

Another assay addresses CRX (Homo sapiens, UniProt O43186 1-299). The settings on record: protein: recombinant; tags: N-terminal GST; dsDNA, one strand shown. Put shortly:
as §1

The next assay deals with ETV1 (Homo sapiens, UniProt P50549 1-477). To be noted: protein: recombinant; tags: N-terminal GST; dsDNA, one strand shown. The gist of the method: as §1
Chain of ETV1 (P50549 whole entry): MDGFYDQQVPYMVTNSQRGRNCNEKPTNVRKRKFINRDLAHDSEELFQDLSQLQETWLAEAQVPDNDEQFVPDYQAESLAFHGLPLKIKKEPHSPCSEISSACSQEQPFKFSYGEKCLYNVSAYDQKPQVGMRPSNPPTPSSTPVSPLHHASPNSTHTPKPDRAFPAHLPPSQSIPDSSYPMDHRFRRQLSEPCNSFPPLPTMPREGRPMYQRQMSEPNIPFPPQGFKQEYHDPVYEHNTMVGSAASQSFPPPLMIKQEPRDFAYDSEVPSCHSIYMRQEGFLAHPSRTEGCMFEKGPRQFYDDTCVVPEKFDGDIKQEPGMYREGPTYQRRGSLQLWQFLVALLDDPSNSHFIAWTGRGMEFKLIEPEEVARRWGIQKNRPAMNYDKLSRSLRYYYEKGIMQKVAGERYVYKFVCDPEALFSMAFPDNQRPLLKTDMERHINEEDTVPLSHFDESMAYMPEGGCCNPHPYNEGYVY
The next assay concerns the target T6, ERF (Homo sapiens, UniProt P50548 1-548).
T6 sequence: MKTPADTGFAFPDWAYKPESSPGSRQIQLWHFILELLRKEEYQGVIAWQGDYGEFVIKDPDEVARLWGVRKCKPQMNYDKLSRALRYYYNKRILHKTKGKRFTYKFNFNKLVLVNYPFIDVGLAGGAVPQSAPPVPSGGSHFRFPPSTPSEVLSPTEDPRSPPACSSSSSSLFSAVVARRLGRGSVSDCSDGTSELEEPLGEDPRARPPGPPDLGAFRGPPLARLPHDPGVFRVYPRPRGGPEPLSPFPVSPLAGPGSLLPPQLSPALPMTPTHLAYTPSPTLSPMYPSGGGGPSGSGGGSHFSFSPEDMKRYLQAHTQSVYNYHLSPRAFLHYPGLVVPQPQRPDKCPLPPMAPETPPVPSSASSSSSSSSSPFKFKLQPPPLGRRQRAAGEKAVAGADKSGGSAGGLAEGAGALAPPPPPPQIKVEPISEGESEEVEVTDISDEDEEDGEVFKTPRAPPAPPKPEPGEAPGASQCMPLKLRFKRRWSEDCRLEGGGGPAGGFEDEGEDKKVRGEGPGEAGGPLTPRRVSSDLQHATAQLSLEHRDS
To be noted: protein: recombinant; tags: N-terminal GST; dsDNA, one strand shown. The gist of the method: as §1

For another assay, the target named is T7, ETV3L (Homo sapiens, UniProt Q6ZN32 1-361).
T7 sequence: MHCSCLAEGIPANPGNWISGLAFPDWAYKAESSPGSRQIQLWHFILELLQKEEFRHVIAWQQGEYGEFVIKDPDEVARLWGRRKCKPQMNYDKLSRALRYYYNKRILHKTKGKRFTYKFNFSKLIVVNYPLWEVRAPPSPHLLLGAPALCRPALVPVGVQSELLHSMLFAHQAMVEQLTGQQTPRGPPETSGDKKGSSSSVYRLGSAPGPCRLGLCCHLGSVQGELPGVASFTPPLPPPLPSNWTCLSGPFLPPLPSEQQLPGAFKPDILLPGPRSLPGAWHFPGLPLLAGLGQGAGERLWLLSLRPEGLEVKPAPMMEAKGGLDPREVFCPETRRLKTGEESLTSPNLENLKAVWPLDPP
The settings on record: protein: recombinant; tags: N-terminal GST; dsDNA, one strand shown. Put shortly:
as §1

The next assay concerns the target T8, ETS2 (Homo sapiens, UniProt P15036 1-469).
T8 sequence: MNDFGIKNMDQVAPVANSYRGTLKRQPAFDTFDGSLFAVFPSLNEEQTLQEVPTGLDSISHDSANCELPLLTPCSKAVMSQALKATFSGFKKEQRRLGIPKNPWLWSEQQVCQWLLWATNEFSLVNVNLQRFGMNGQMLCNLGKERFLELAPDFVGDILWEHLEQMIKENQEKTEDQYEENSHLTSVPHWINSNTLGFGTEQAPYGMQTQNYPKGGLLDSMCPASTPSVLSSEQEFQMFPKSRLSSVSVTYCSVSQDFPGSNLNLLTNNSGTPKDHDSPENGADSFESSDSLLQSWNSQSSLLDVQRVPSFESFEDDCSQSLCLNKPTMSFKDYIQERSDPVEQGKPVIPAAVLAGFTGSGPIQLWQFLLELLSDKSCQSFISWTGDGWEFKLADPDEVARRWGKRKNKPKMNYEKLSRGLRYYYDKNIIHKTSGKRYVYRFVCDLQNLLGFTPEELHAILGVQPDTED
The settings on record: protein: recombinant; tags: N-terminal GST; dsDNA, one strand shown. Put shortly: as §1

The target in the next assay is T9, SPDEF (Homo sapiens, UniProt O95238 1-335).
T9 sequence: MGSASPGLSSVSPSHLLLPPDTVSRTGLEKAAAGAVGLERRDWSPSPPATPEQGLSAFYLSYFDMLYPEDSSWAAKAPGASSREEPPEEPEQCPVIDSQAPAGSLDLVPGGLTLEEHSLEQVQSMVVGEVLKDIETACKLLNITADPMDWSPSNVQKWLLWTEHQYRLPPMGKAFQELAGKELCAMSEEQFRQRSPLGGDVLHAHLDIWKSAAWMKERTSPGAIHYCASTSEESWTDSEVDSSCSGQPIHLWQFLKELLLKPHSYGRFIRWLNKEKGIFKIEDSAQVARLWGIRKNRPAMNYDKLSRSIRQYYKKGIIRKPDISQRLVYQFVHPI
The settings on record: protein: recombinant; tags: N-terminal GST; dsDNA, one strand shown. The gist of the method:
as §1

The target of another assay is T10, ETV7 (Homo sapiens, UniProt Q9Y603 1-341).
T10 sequence: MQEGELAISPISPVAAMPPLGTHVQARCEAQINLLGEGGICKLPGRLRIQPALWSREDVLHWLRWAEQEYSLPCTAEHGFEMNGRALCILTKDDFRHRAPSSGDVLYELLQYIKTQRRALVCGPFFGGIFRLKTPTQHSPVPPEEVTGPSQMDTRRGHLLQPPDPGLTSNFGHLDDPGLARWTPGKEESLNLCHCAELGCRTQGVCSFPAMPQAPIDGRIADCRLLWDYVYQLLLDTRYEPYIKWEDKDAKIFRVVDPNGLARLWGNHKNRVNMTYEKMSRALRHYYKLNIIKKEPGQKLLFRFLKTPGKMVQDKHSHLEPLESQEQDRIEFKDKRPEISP
The settings on record: protein: recombinant; tags: N-terminal GST; dsDNA, one strand shown. Put shortly: as §1

In the next assay the target is T11, ELF5 (Homo sapiens, UniProt Q9UKW6-2 1-255).
T11 sequence: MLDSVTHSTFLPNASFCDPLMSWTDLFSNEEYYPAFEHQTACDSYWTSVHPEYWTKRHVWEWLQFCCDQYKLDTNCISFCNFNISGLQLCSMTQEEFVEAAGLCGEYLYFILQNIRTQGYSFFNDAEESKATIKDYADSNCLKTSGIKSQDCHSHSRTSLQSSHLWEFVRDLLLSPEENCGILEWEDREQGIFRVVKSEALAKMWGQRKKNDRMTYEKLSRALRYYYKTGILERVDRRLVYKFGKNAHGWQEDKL
The settings on record: protein: recombinant; tags: N-terminal GST; dsDNA, one strand shown. Put shortly:
as §1

The target in another assay is T12, ETV3 (Homo sapiens, UniProt P41162-2 1-143).
T12 sequence: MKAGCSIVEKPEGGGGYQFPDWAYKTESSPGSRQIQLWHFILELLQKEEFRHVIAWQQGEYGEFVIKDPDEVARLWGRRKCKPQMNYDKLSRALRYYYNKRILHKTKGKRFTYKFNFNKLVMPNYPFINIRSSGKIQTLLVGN
To be noted: protein: recombinant; tags: N-terminal GST; dsDNA, one strand shown. Put shortly:
as §1

The next assay concerns the target ETV6 (Homo sapiens, UniProt P41212 1-452). The settings on record: protein: recombinant; tags: N-terminal GST; dsDNA, one strand shown. Put shortly: as §1

Chain of ETV6 (P41212 whole entry): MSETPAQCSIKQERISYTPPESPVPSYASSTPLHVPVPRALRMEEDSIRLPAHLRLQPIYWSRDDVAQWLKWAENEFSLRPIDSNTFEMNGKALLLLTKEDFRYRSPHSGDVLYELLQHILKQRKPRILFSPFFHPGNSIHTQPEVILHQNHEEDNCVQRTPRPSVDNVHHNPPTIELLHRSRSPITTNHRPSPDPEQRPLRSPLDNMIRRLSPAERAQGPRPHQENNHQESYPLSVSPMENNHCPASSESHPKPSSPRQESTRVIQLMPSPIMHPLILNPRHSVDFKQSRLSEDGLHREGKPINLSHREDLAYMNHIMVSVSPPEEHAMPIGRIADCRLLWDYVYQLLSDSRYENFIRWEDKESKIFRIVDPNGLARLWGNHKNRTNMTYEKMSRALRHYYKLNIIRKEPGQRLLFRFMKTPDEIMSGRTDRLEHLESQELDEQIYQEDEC
Chain of ETV5 (P41161 whole entry): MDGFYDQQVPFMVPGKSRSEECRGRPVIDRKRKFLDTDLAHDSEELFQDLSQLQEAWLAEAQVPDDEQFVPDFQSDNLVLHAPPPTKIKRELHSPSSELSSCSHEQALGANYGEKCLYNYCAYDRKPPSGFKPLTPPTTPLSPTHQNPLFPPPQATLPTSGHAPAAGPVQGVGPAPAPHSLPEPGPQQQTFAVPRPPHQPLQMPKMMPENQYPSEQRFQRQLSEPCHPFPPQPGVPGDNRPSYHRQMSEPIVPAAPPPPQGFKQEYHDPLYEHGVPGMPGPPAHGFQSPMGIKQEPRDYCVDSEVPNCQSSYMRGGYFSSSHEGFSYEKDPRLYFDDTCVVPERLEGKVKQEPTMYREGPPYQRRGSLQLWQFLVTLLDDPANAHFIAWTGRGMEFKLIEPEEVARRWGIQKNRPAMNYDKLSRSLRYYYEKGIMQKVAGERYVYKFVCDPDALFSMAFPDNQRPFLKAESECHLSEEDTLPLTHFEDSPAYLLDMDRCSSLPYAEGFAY
Chain of ELF4 (Q99607 whole entry): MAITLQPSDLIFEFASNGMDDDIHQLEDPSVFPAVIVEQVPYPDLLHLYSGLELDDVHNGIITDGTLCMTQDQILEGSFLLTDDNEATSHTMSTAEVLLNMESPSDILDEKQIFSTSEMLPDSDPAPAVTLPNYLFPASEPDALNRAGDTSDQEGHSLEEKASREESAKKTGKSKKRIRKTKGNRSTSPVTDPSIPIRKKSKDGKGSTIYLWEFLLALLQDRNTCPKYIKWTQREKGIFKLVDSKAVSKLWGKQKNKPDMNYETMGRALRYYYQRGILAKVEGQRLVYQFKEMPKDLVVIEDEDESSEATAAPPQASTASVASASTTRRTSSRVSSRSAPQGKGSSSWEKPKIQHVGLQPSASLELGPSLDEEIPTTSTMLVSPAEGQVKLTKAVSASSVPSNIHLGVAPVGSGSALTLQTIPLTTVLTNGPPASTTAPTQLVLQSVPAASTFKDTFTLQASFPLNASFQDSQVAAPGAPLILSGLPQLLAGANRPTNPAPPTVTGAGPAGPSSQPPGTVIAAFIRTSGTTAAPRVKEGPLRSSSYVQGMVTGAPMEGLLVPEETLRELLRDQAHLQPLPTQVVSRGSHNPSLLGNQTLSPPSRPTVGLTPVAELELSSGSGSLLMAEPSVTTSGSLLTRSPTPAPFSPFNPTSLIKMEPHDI
Chain of HSF1 (Q00613 whole entry): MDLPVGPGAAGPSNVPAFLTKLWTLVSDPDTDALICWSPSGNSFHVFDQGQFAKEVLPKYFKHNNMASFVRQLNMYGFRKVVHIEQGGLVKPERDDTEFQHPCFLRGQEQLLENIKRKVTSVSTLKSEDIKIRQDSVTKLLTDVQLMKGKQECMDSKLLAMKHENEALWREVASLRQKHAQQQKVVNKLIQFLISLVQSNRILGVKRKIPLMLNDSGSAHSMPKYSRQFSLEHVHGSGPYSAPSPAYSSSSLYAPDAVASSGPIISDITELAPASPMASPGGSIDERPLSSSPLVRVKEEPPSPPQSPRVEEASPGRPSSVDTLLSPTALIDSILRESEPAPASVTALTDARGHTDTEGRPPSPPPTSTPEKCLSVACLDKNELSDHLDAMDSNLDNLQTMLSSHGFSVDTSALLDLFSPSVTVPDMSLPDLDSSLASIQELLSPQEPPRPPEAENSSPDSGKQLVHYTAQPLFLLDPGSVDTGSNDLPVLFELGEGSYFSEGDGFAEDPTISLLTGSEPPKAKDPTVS
Chain of CRX (O43186 whole entry): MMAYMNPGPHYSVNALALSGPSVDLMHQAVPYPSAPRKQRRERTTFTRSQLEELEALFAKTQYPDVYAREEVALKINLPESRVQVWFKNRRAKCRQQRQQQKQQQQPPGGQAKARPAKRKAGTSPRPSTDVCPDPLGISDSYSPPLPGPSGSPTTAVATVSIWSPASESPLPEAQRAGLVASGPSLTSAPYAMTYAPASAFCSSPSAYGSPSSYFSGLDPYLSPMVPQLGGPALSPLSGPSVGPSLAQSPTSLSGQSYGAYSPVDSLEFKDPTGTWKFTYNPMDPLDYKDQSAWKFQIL

Turning to ATGTTT, the binding signal with FEV is 1.36 fold enrichment (6-mer frequency, TF over GST control); in the assay with ETV5 it was 1.4 fold enrichment (6-mer frequency, TF over GST control); with HSF1 it was 1.32 fold enrichment (6-mer frequency, TF over GST control); with SPIC, 1.27 fold enrichment (6-mer frequency, TF over GST control); with ELF4 it was 1.3 fold enrichment (6-mer frequency, TF over GST control); in the assay with ELK4 it was 1.37 fold enrichment (6-mer frequency, TF over GST control). The binding signal with ETV2 was 1.41 fold enrichment (6-mer frequency, TF over GST control); in the assay with ELF3, 1.34 fold enrichment (6-mer frequency, TF over GST control); with CRX, 1.26 fold enrichment (6-mer frequency, TF over GST control); with ETV1, 1.26 fold enrichment (6-mer frequency, TF over GST control); with ERF it was 1.46 fold enrichment (6-mer frequency, TF over GST control); with ETV3L it was 1.48 fold enrichment (6-mer frequency, TF over GST control). The binding signal with ETS2 was 1.29 fold enrichment (6-mer frequency, TF over GST control); with SPDEF, 1.37 fold enrichment (6-mer frequency, TF over GST control); in the assay with ETV7, 1.46 fold enrichment (6-mer frequency, TF over GST control); in the assay with ELF5, 1.47 fold enrichment (6-mer frequency, TF over GST control); in the assay with ETV3, 1.47 fold enrichment (6-mer frequency, TF over GST control); in the assay with ETV6, 1.47 fold enrichment (6-mer frequency, TF over GST control).
